This note sets out measurements from the OligoGym collection.
Also: reference of the scale not given here.

One assay concerns the target STX17. The assay can be described thus: pooled miR-30 sensor sort-seq; sequence = guide strand. Particulars: shRNA.
For TACTTCTCAATATTTATCTGGT, the sensor-assay potency score (higher = more potent) worked out at 0.329. Take TTCTACACATCTCAAGTCCTTA: the sensor-assay potency score (higher = more potent) was found to be 0.0253. TTCATCATTAAATTGCTTCTTA displayed a sensor-assay potency score (higher = more potent) of 0.611. Turning to TCAAACTCTGAGAACTAGCTTC, the sensor-assay potency score (higher = more potent) came to 0.0575.

Regarding TTCTTTAACAGGATCTATCATT, the sensor-assay potency score (higher = more potent) is -0.828. Take TATATCTGAGTCAAACTCTGAG: the sensor-assay potency score (higher = more potent) was 0.23. Still for that read-out and setting: for TTCTGCAGCATTTTGATCTTGA the value was 0.632.

TAGTATGAAATGCTCCACCAAC registered a sensor-assay potency score (higher = more potent) of -1.07. On the same count and under the same terms, for AATGCTGTCAATCTTCTCCTGC the value was 0.00387; for TTGACATGGTCTGCAATGCTGT, -0.961; for TTTGTATCAATTTTCCACCTGT, 0.455. The sequence TTCTTCATCATTAAATTGCTTC returned a sensor-assay potency score (higher = more potent) of 0.0874.

A further assay concerns the target STYK1. The assay is described as above. Particulars: shRNA.
The sequence TTGTTCTCTGATAAAAAGCCAC yielded a sensor-assay potency score (higher = more potent) of -1.1. For TATGTCTTAGCTCAGGATGTGT, the sensor-assay potency score (higher = more potent) was -0.84. The same measure, in the same setting: for TTGAGAATAACACTCTTGGGCT the value was -0.459; for ATAGTCATCACATCCCGCCGAC, -0.512. TATTCCTTCATTTCATTCCAAA gave a sensor-assay potency score (higher = more potent) of -1.26. In turn, TTCATGATACTGTACATGGTAT yielded a sensor-assay potency score (higher = more potent) of -0.548. For ATCCATAGTCATCACATCCCGC, the sensor-assay potency score (higher = more potent) was -0.719. Same read-out and setting: for TTGAGTTCTTTGTTCTCTGATA the value was -1.2. TTTAATGGCAGCTTCTAGGCGC: the sensor-assay potency score (higher = more potent) was determined as 0.0946. TTGAGGTCCAGAACGCTGCTGT showed a sensor-assay potency score (higher = more potent) of 0.125. On the same count and under the same terms, for ATAGTAACCAACAAAGTTGGGA the value was 0.0523; for TAGAAGAGGCTCTCCACTCTGA, 0.202.

The target in another assay is STYX. Described as above. Particulars: shRNA.
With TTTCTGTAGTACAGGTAGCTTG, the sensor-assay potency score (higher = more potent) was -1.

TAGAAATTCACACTCTATGATG yielded a sensor-assay potency score (higher = more potent) of -0.976. TTCTTTCTTGAACATAAGCAAA returned a sensor-assay potency score (higher = more potent) of -1.59.

The sequence TAGCAGATGAATATGGGCCTAA gave a sensor-assay potency score (higher = more potent) of -0.352.

In turn, TTCTGTAGTACAGGTAGCTTGC displayed a sensor-assay potency score (higher = more potent) of -0.197.

TAAATATCTAAATAACTGCTGA: the sensor-assay potency score (higher = more potent) was -0.29. The same measure, in the same setting: for TAATACAAAATCTTCTTTCTTG the value was 0.259; for TTGCTTCAATATTTTGTCGTAT, -0.787. Regarding TAGGGTAGGTCCACTCCTCGGC, the sensor-assay potency score (higher = more potent) was 0.0939. On the same count and under the same terms, for TGTAGTACAGGTAGCTTGCTTT the value was -0.453; for TTGCTTTTCATAGCAGATGAAT, -1.47; for TAAAATTTCCTGCATCTCTCGT, -0.395.
